HCMV antiviral = qHTS Assay for inhibitors of the human cytomegalovirus (HCMV); HFF cells, HCMV-luciferase reporter, 72 h; stronger effect = lower value; activity change, negative = inhibition, % at 57.5 µM; actives 4.5% (n = 410,000); in the data active = activity change below about -60%; inconclusive = no clear call, values can overlap the other calls; inactive = above about -39%
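HFF cells seeded 16 h at 37C, treated with compounds, infected with luciferase-reporter HCMV at MOI 1 PFU/cell; luciferase read at 72 h post infection, normalized to buffer-only and Salinomycin controls.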
HCV inh = qHTS Assay for Inhibitors of Hepatitis C Virus (HCV). Huh7.5.1 HCVcc-Cre infection, luciferase reporter, 44 h. Potency, µM (doses to about 41.8 µM), without a hit: at the highest dose activity change, negative = inhibition, most hits filed as inhibitors. actives 3.4% (n = 340,000); active = well fitted inhibition curve with a large enough effect; inconclusive = small, poorly fitted or top-dose-only effect, or another doubt; inactive = no such curve, though single readings can be large or run the other way; also: potency is read from the fitted curve at half-maximal effect
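Luciferase read-out (15 sec integration) after a 15 min room-temperature substrate step quantifies HCVcc-Cre infection. Cells, 1,000 per well, had compound added 4 h post-plating, then virus at ~0.5 moi, and were cultured 44 h.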
FMDV inh = High Throughput Screening for Foot and Mouth Disease Virus Antivirals; FMDV antiviral cell-based qHTS; Potency, µM (highest dose often 57.9 µM), for inactives: at the highest dose activity change, negative = inhibition, usual class: inhibitors; actives 1.2% (n = 410,000); calls by dose curve; tested in HEK293T cells; also: read-out not given here; potency is read from the fitted curve at half-maximal effect; nearly all actives have a fitted effect of over 45% in size
MARV entry inh = qHTS for inhibitors of binding or entry into cells for Marburg Virus | Potency, µM (doses to about 37.8 µM), for the others: at the top dose activity change, negative = inhibition, usual class: inhibitors | AID 540276, 2011 | actives 1.8% (n = 300,000) | Marburg virus pseudotyped entry inhibition, cell reporter; calls by dose curve; tested in HEK293 cells; also: potency is read from the fitted curve at half-maximal effect
LASV entry inh = qHTS for Inhibitors of binding or entry into cells for Lassa Virus. Lassa virus pseudotype entry inhibition, cell reporter. Potency, µM (doses to about 37.9 µM), without a hit: at the top dose activity change, negative = inhibition, actives largely listed as inhibitors. actives 1.2% (n = 300,000); calls by dose curve; tested in HEK293 cells; also: potency is read from the fitted curve at half-maximal effect; nearly all actives have a fitted effect of over 50% in size
* hit, by the source's call; [ ] = remark or other dose. The list is not random: actives were taken first. Their share in the collection is about 7.9%. % is scaled to controls: 0 for no effect and ±100 for the full control effect.

For CC(=O)c1ccc2c(c1)C1C(Cl)C(Sc3ccccc3[N+](=O)[O-])CC1C(C(=O)O)N2 (stereo not drawn) the results were HCMV antiviral -17, HCV inh 35µM*, FMDV inh -23%, MARV entry inh 0% and LASV entry inh 1%.
For CCOC(=O)[C@]12Cc3c(cc(OC)c(OC)c3OC)[C@H]1N(C(C)C)C(=O)c1ccccc12 the results were HCMV antiviral -100* and FMDV inh inconclusive.
Cc1cccc(NS(=O)(=O)c2ccc(-c3cnc(C4CC4)o3)cc2)c1C was read as HCMV antiviral inconclusive, HCV inh inconclusive and FMDV inh -30%.
CCOc1cc(/C=C2\N=C(SC(C)C(N)=O)N(c3ccc(OC(F)F)cc3)C2=O)ccc1O (stereo not drawn) was read as HCMV antiviral -62*, HCV inh inconclusive and FMDV inh -10%.
Screening COc1cc(/C=C2\N=C(C)OC2=O)cc(OC)c1OC returned HCMV antiviral 2, HCV inh 13% and FMDV inh -20%.
`CC(=O)Nc1ccc(S(=O)(=O)N2CCN(C(C)CCc3ccccc3)CC2)cc1` (stereo not drawn) gave HCMV antiviral -8, HCV inh -5%, FMDV inh -12%, MARV entry inh 13µM* and LASV entry inh 16µM*.
For CCc1nn2c(=O)cc(COC(=O)CNC(=O)c3ccccc3)nc2s1 the results were HCMV antiviral -14, FMDV inh -11% and LASV entry inh 4%[46.1 µM].
Screening COc1ccc(C(=O)Nc2cccc(-c3nnc(-c4ccco4)o3)c2)cc1 returned HCMV antiviral -17, HCV inh 13µM*, FMDV inh 35µM*, MARV entry inh inconclusive and LASV entry inh -17%.
Screening CCCNC(=O)c1ccc(SCC(=O)N(CC)CC)c([N+](=O)[O-])c1 returned HCMV antiviral -67*, HCV inh inconclusive, FMDV inh 17%, MARV entry inh -6% and LASV entry inh 14%.
Screening O=C(O)C(C(=O)/C=C/c1ccco1)=C1SCCS1 returned HCMV antiviral inconclusive, HCV inh 20%, FMDV inh 10%, MARV entry inh 3% and LASV entry inh 3%.
Screening CCCNS(=O)(=O)c1ccc(OCC(=O)N2CCN(Cc3ccc4c(c3)OCO4)CC2)c(C)c1 returned HCMV antiviral inconclusive, HCV inh 7.9µM*, FMDV inh -21%, MARV entry inh inconclusive and LASV entry inh inconclusive.
Cc1ccnc(N/C=C(/NC(=O)c2ccccc2)C(=O)NN)n1 was read as HCMV antiviral -82*, HCV inh 10%, FMDV inh -5%, MARV entry inh -5%[46.1 µM] and LASV entry inh 1%[46.1 µM].
CCCOc1ccccc1/C=C1\SC(N)=NC1=O was read as HCMV antiviral -64*, HCV inh 13%, FMDV inh -10%, MARV entry inh 20%[46.1 µM] and LASV entry inh 4%[46.1 µM].
Screening Cc1cccc(C(=O)N[C@H](C(=O)Nc2nc3ccccc3[nH]2)C(C)C)c1 returned HCMV antiviral -81*, HCV inh -24% and FMDV inh -25%.
`COc1ccc(-n2cc(-c3ccc(OC)c(OC)c3)[nH]c2=S)cc1` gave HCMV antiviral -32, HCV inh inconclusive and FMDV inh -1%.
Nc1ncnc2c1ncn2[C@@H]1O[C@H](CNCc2ccc(-c3cc(C(F)(F)F)ccc3Cl)o2)[C@@H](O)[C@H]1O was read as HCMV antiviral -18, HCV inh 35µM* and FMDV inh -26%.
For O=C(NC(=S)Nc1ccc(N2CCCCC2)c(Cl)c1)c1ccc2c(c1)OCCO2 the results were HCMV antiviral -63*, HCV inh 3.5µM*, FMDV inh inconclusive, MARV entry inh 1.4µM* and LASV entry inh inconclusive.
Screening Cc1ccc(NC(=O)CC2(CC(=O)O)CCCC2)cc1 returned HCMV antiviral 27, HCV inh 9%, FMDV inh 14%, MARV entry inh 24% and LASV entry inh 16%.
Screening Clc1ccc2oc(-c3ccccc3)cc(=NCCCN3CCOCC3)c2c1 returned HCMV antiviral 7, HCV inh inconclusive, FMDV inh 21% and MARV entry inh inconclusive.
CC(C)c1ccc(OCc2ccc(C(=O)N3CCN(c4ccccn4)CC3)cc2)cc1 was read as HCMV antiviral -25, HCV inh 5µM*, FMDV inh inconclusive, MARV entry inh inconclusive and LASV entry inh inconclusive.
COc1ccc(-c2nc(NC(=O)CCNC(=O)c3ccco3)sc2C)cc1 was read as HCMV antiviral -21, HCV inh inconclusive and FMDV inh inconclusive.
For Cc1nc(C)c(-c2csc(Nc3ccccn3)n2)s1 the results were HCMV antiviral -20, HCV inh 8.9µM* and FMDV inh -24%.
Screening Cc1ccc(S(=O)(=O)Nc2cccc3ncccc23)s1 returned HCV inh inconclusive, FMDV inh 28µM*, MARV entry inh 10µM* and LASV entry inh 8.9µM*.
Cc1cc(NC(=O)Nc2cccc(Cl)c2)n(-c2ccccn2)n1 was read as HCMV antiviral 0, HCV inh 11µM*, FMDV inh -12%, MARV entry inh inconclusive and LASV entry inh -8%.
COc1ccc(CNC(=O)C2CCN(S(=O)(=O)c3cccc(-c4noc(C)n4)c3)CC2)cc1 was read as HCMV antiviral 8, FMDV inh -21% and LASV entry inh 0%[46.1 µM].
Screening Cc1cc(C)cc(NC(=O)N2CCN(C(=O)c3nsc4ccccc34)CC2)c1 returned HCMV antiviral inconclusive, FMDV inh -22% and LASV entry inh -17%[46.1 µM].
`CCOC(=O)[C@]12Cc3cc(OC)ccc3[C@H]1N(C1CCCCC1)C(=O)c1cc(OC)ccc12` gave HCMV antiviral -98* and FMDV inh 13µM*.
Screening Cc1ccc(NC(NC(=O)c2cccnc2)C(Cl)(Cl)Cl)cc1 (stereo not drawn) returned HCMV antiviral 10, HCV inh 2%, FMDV inh inconclusive, MARV entry inh 16µM* and LASV entry inh 0%.
CCC(Sc1nnc(C)n2c1cc1occc12)C(=O)Nc1ccccc1OC (stereo not drawn) was read as HCMV antiviral -22, FMDV inh 0% and LASV entry inh 9%[46.1 µM].
COC(=O)C1=C[C@@H](C(=O)OC)[C@@H]2C3=C(C(=O)[C@@]2(C)NC(=O)c2ccccc2)[C@H](c2ccccc2)[C@@H]2C(=O)NC(=O)[C@@H]2[C@@H]3C1 was read as HCMV antiviral 7, HCV inh 0% and FMDV inh -8%.
For CCOc1cc(Br)cc(/C=C2\SC(=Nc3ccccc3)NC2=O)c1O the results were HCMV antiviral -84*, HCV inh inconclusive and FMDV inh 0%.
Screening Cc1ccc(C)c(-c2csc(N/N=C/c3ccco3)n2)c1 returned HCMV antiviral inconclusive, HCV inh 13µM*, FMDV inh -9%, MARV entry inh 5µM* and LASV entry inh 2µM*.
`S=c1[nH]c2ccccc2s1` gave FMDV inh 31%.

From PubChem
